# Out of some 390,000 compounds screened, about 4,000 (1%) were called active. Where a call stands in place of a potency, no number is given. Inconclusive results (about 7%) are left out. Calls follow the shape of the dose curve; as a rule, active = well fitted inhibition curve with a large enough effect; inconclusive = small, poorly fitted or top-dose-only effect, or another doubt; inactive = no such curve, though single readings can be large or run the other way. For the sample, actives were picked, then their nearest neighbours and some compounds at random.
# Target: DNA polymerase iota (Homo sapiens) (UniProt Q9UNA4)
# Sequence (Q9UNA4 whole entry, looked up): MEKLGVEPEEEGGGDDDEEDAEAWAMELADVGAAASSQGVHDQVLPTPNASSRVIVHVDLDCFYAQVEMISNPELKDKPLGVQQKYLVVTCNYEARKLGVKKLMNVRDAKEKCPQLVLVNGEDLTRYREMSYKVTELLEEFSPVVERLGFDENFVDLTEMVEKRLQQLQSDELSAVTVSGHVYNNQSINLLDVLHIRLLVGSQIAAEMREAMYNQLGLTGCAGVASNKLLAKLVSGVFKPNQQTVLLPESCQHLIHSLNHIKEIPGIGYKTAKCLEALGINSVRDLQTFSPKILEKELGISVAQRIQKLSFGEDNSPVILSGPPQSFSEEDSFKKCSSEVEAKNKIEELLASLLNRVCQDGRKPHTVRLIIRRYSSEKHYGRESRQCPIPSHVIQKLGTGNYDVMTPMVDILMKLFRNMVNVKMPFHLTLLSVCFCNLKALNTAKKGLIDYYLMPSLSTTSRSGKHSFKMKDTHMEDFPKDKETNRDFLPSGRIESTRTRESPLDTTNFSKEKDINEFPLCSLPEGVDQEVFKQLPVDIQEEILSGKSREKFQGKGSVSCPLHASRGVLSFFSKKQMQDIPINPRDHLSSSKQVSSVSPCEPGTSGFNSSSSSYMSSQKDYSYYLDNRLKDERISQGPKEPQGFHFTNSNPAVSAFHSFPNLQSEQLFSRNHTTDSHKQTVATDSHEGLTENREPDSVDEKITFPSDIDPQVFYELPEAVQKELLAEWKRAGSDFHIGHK
# Assay: qHTS for Inhibitors of Polymerase Iota
# Details: Pol iota fluorescent replication assay, 10 min; series mostly up to 115 µM
# Procedure, shortened: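 Pol iota at 10 nM preincubated 15 min with compounds at room temperature; reaction started with fluorescent substrate, 50 nM final. Fluorescence read kinetically at 0 and 10 min; buffer-only wells as negative control.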
# Potency is read from the fitted curve at half-maximal effect.
row,SMILES,Potency
1,O=C(COc1ccc([N+](=O)[O-])cc1)Nc1cccc(C(=O)Nc2ccccc2C(=O)O)c1,inactive
2,O=C(N/N=C/C=C/c1ccco1)c1cccs1,22.4 µM (active)
3,CN1CCN(C(=O)Cn2c(C(F)(F)F)nc3ccccc32)CC1,inactive
4,C=C1c2c(Cl)ccc(O)c2C(O)=C2C(=O)[C@]3(O)C(O)=C(C(N)=O)C(=O)[C@@H](N(C)C)[C@@H]3[C@@H](O)C12 (stereo not given in full),2.51 µM (active)
5,COc1ccc2c(c1)c(=Cc1ccc(N(C)C)cc1)c1cc(-c3ccccc3)[n+](C)n12,39.8 µM (active)
6,O=C(COC(=O)c1cc(S(=O)(=O)N2CCOCC2)ccc1Cl)NCCc1ccccc1,inactive
7,COc1ccc(Nc2cc(C(=O)NCCCN(C)c3ccccc3)c3ccccc3n2)c(OC)c1,inactive
8,COc1ccc(-c2nc(SCC(=O)N3CCOCC3)n[nH]2)cc1,inactive
9,CCN1CCN(CCCNC(=O)c2cnn(-c3ccc(C)cc3C)c2C2CCN(C(=O)OC(C)(C)C)CC2)CC1,inactive
10,COc1ccc(C)cc1NC(=O)C(=O)NCCc1sc(-c2cccc(C)c2)nc1C,inactive
11,COC(=O)c1ccc2c(c1)N(CC(=O)Nc1ccc(C)c(C)c1)C(=O)c1ccccc1S2,inactive
12,COc1cc(CCC(=O)OCC(=O)Nc2cccc(S(N)(=O)=O)c2)cc(OC)c1OC,inactive
13,O=C(Nc1ccc(S(=O)(=O)N2CCC(c3nc4ccccc4s3)CC2)cc1)c1ccccc1F,inactive
14,COc1ccccc1/C=C/C(=O)OCC(=O)NC1CCCCCC1,inactive
15,Oc1ccc(N=Cc2sc3ccccc3c2Cl)cc1,8.91 µM (active)
16,Cc1ccc(N(CC(=O)NCC(C)c2ccccc2)S(=O)(=O)N(C)C)cc1 (stereo not given),inactive
17,COc1ccc(OC)c(NC(=O)CN2CCCN(Cc3cc(C)ccc3C)S2(=O)=O)c1,inactive
18,CSc1n[nH]c(-c2ccco2)n1,inactive
19,O=C(COC(=O)/C=C/c1cccc(Cl)c1)NCCc1ccccc1,inactive
20,CC(C)(C)n1ncc2c(=O)n(Cc3c(Cl)cccc3Br)cnc21,inactive
21,CN(Cc1ccccc1)C(=O)c1cn(C)c2ccc(S(=O)(=O)N(C)C3CCCCC3)cc2c1=O,inactive
22,COc1ccc(S(=O)(=O)Nc2cccc3cccnc23)c(N)c1,inactive
23,Cc1c(NC(=O)Cc2ccccc2)cccc1-c1nc2cccnc2s1,inactive
24,Cc1ccc(NC(=O)COc2ccc(/C=N\NC(=O)c3cccnc3)cc2)cc1C,22.4 µM (active)
25,Cc1cc(F)ccc1NS(=O)(=O)c1ccc(-n2cccn2)cc1,inactive
26,COc1ccc2[nH]c(C(=O)N/N=C/c3cc(OC)c(OC)c(OC)c3)cc2c1,17.8 µM (active)
27,Cc1ccc(NC(=O)Cc2ccc(NC(=O)N3CCCCc4ccccc43)cc2)cc1,inactive
28,COc1ccc(NC(=O)CN2C(=O)C(c3ccccc3)=NC23CCCCCC3)cc1OC,inactive

row,SMILES,Potency
1,Cc1nc(N2CCOCC2)sc1C(=O)NN,7.08 µM (active)
2,CC/C=C/C(=O)N1CC2(CC(c3cccc(NC(=O)CC)c3)=NO2)C[C@H]1C(N)=O (stereo not given in full),inactive
3,COc1ccc(-c2ccnc(SCC(=O)N3CCOCC3)n2)cc1,inactive
4,CCc1ccc(OCCCn2c(CCCNC(=O)C3CCCCC3)nc3ccccc32)cc1,inactive
5,N#Cc1cccc(OC(=O)c2ccc3c(=O)n4c(nc3c2)CCC4)c1,20 µM (active)
6,Cc1cc(C)cc(NS(=O)(=O)c2ccc3[nH]cc(C(=O)N4CCCCC4)c(=O)c3c2)c1,inactive
7,COc1ccc(NC(=O)CCCc2nnc3n(CCC(C)C)c(=O)c4sccc4n23)c(OC)c1,inactive
8,CCCCNC(=O)c1c[nH]c2ccc(S(=O)(=O)Nc3ccc(OCC)cc3)cc2c1=O,inactive
9,CCN(CC)S(=O)(=O)c1cccc(-c2n[nH]c(=S)n2/N=C/c2ccc(C(=O)OC)cc2)c1,inactive
10,Cc1ccc2nc(COc3cccc(NC(=O)c4cccc(Cl)c4)c3)cc(=O)n2c1,89.1 µM (active)
11,CCOc1ccccc1C(=O)NCc1ccc2c(c1)CCN2C(=O)c1ccc(F)cc1,inactive
12,CCCn1c2ccccc2c2cnn(CC(=O)N3CCCC(C(=O)OCC)C3)c(=O)c21 (stereo not given),inactive
13,O=S(=O)(c1ccc2nc(N3CCN(c4cccc(Cl)c4)CC3)ccc2c1)N1CCCCC1,inactive
14,COC(=O)C1=C(C)NC(=O)/C1=C/c1ccc(CNS(=O)(=O)c2ccc(C)cc2)o1,inactive
15,O=C(CCNC(=O)c1ccccc1Cl)NN=Cc1ccco1,inactive
16,CCOC(=O)C/C(C)=N\Nc1ccc([N+](=O)[O-])cc1[N+](=O)[O-],inactive
17,COc1cc2nc(SCC(=O)Nc3ccccc3F)n3nc(-c4ccccc4)nc3c2cc1OC,inactive
18,Cc1ccc(NC(=O)Cn2cnc3nc4c(cc3c2=O)CCCC4)cc1Cl,inactive
19,Cc1[nH]n(-c2ccc([N+](=O)[O-])cc2)c(=O)c1C=NCCN1CCN(C(=O)c2ccccc2F)CC1,inactive
20,COc1cccc(CNC(=O)c2ccc3c(c2)sc2nc(-c4cccc(OC)c4)cn23)c1,inactive
21,Fc1ccc(CSc2nc(NCc3ccccc3)c3ccccc3n2)cc1,inactive
22,Cc1csc[n+]1CCC1CCCCC1,inactive
23,Cc1ccc(C(=O)OCC(=O)N2CC(C)CC(C)C2)cc1S(=O)(=O)N1CCCCC1 (stereo not given),inactive
24,CCc1ccc(NC(=O)C2CCCN2S(=O)(=O)c2ccc3nc(-c4ccccc4)[nH]c3c2)cc1 (stereo not given),89.1 µM (active)
25,CC(C)(C)c1ccc(C(=O)NCC(c2ccco2)S(=O)(=O)c2ccc(F)cc2)cc1 (stereo not given),inactive
26,COc1ccc(CCNC(=O)COC(=O)c2cnc(Cl)c(Cl)c2)cc1,inactive
27,COC(=O)c1ccccc1NC(=O)Cn1c(=O)n(-c2cccc(C(F)(F)F)c2)c(=O)c2c(C)c(C)sc21,inactive

# Reference: PubChem BioAssay AID588590 (National Center for Advancing Translational Sciences (NCATS), 2011)
